Molecules are shown by their SMILES.

A short description of the assay: small-molecule binders of probe aNOTCH3, primary screen, biochemical, small-molecule microarray, 635/667 nm fluorescence (AID 1120).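 Note: probe is a biotin-tagged antibody raised against NOTCH3 rather than NOTCH3 protein; score merges spot fluorescence near 667 nm with spot signal to noise.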 Particulars: higher = more signal.
Consider `[N-]=[N+]=Nc1ccccc1[C@H]1OC(c2ccc(OCCCO)cc2)=N[C@@]1(CCS(=O)(=O)c1ccccc1)C(=O)N1CCCCC1`, for which the composite z-score is 0.355.

Molecule `CN(C)CCCNC(=O)[C@@H]1c2ccccc2C(=O)N(CC23CC4CC(CC(C4)C2)C3)[C@H]1c1ccc(CO)cc1` displayed a composite z-score of -0.001.

Molecule `COC(=O)[C@]1(CCS(=O)(=O)c2ccccc2)N=C(c2ccc(OCCCO)cc2)O[C@@H]1c1ccccc1CN=[N+]=[N-]` had a composite z-score of 0.0357.

`O=C(NC1CC1)[C@@H]1c2ccccc2C(=O)N(Cc2ccccc2)[C@H]1c1ccc(CO)cc1`: the composite z-score was -0.272.

`COC(=O)C1(Cc2ccccc2)C=C2C(=C(c3ccccc3)C(=O)C2C)CN1` (centres undefined) displayed a composite z-score of 1.59.

`NC(N)=NCc1cn(CCc2c[nH]c3ccccc23)nn1` gave a composite z-score of -0.0647.

Regarding `CC(=O)n1cc(C(O)C2C=CC3C(=O)N(c4ccccc4)C(=O)C3N2Nc2ccccc2)c2ccccc21` (centres undefined), the composite z-score turned out to be 0.504.

For the molecule `CC(C)C(O)C1C=CC2C(=O)N(C)C(=O)C2N1N(c1ccccc1)c1ccccc1` (centres undefined), the composite z-score was -0.047.

In the case of `C=C(CCCC)/C(=C/C[C@@H](OC(C)=O)c1ccc(CO)o1)c1cc(C(=O)OC)ccc1OC`, the composite z-score was -0.0195.

In the case of `COCCOC(=O)N1C(=O)[C@@]2(c3cc(C#Cc4ccc(OC)cc4)ccc31)[C@H](C(=O)N1CCCCCCC1)[C@H]1C(=O)O[C@H](c3ccccc3)[C@H](c3ccccc3)N1[C@@H]2c1ccc(O)cc1`, the composite z-score is 0.807.

Consider `C#CCNC(=O)[C@H](Cc1ccccc1)NC(=O)[C@@H](N=[N+]=[N-])C(C)C`, for which the composite z-score is -0.0431.

`COc1c(C)cc(-c2cc3c(c(-c4ccccc4)n2)[Si](C(C)C)(C(C)C)OC3)cc1C`: the composite z-score is -0.116.

Molecule `CN(C)CCCCNC(=O)[C@H]1C[C@H]2C(=O)N[C@@H](CCCCN(C)C)C(=O)N2[C@H]1c1cccc(OCCO)c1` returned a composite z-score of 0.0691.

As for `COC(=O)C1(Cc2ccccc2)C=C2C(=C(C(C)C)C(=O)C2C)CN1` (centres undefined), the composite z-score turned out to be 0.183.

Consider `[N-]=[N+]=NCc1ccccc1C[C@@]1(C(N)=O)N=C(c2ccc(OCCCO)cc2)O[C@@H]1c1ccccc1CN=[N+]=[N-]`, for which the composite z-score came to 0.105.

On to `C=CCNC(=O)[C@@H]1[C@H]2C(=O)O[C@H](c3ccccc3)[C@H](c3ccccc3)N2[C@H](c2ccccc2OCCO)[C@@]12C(=O)N(C(=O)OCCOC)c1ccc(C#CC3=CCCCC3)cc12`, for which the composite z-score was -0.0699.

Take `[N-]=[N+]=NCc1ccccc1C[C@@]1(C(=O)NCCN2CCOCC2)N=C(c2ccc(OCCCO)cc2)O[C@@H]1c1ccccc1N=[N+]=[N-]`: the composite z-score was determined as 0.163.

For the molecule `O=C1OCC=C[C@H]2OC34C=CCN(c5ccc(Cl)cc5)C(=O)[C@H]3N(CCCCCO)C(=O)[C@@H]4[C@@H]12` (some centres undefined), the composite z-score was -0.42.

As to `CN(C)C(=O)[C@]1(CCC(=O)OC(C)(C)C)N=C(c2ccc(OCCCO)cc2)O[C@@H]1c1ccccc1`, the composite z-score is 0.116.

`CCCNC(=O)[C@@]1(c2ccc([N+](=O)[O-])cc2)CC(=O)N(C2CCCCC2)[C@@H]1c1ccc(CO)cc1I`: the composite z-score is -0.0328.

Consider `COC(=O)C[C@H]1O[C@]2(C(=O)N(C)c3ccccc32)[C@@H](C)[C@@H]1[Si](C)(C)c1ccc(C)cc1`, for which the composite z-score is -0.113.

In turn, `COCCOC(=O)N1C(=O)[C@@]2(c3cc(C#CC4(O)CCCCCC4)ccc31)[C@H](c1ccccc1OCCO)N1[C@H](c3ccccc3)[C@H](c3ccccc3)OC(=O)[C@H]1[C@@H]2C(N)=O` returned a composite z-score of 0.0282.

The molecule `CO[C@H]1O[C@H](CO)[C@@H](OC(=O)c2ccc(Br)cc2)[C@@H]2OC(=O)[C@@H](Cc3ccc4ccccc4c3)C/C=C/C[C@H](Cc3ccc4ccccc4c3)C(=O)O[C@@H]12` returned a composite z-score of 0.109.

In turn, `COCCCNC(=O)[C@]1(Cc2ccccc2N=[N+]=[N-])N=C(c2ccc(OCCCO)cc2)O[C@@H]1c1ccccc1N=[N+]=[N-]` registered a composite z-score of 0.0348.

Take `C=CCOC(=O)[C@H]1[C@@H]2C(=O)O[C@@H](c3ccccc3)[C@@H](c3ccccc3)N2[C@@H](c2ccc(OCCOC(=O)[C@H]3C[C@H]4C(=O)N[C@@H](CCCC[N+](C)(C)C)C(=O)N4[C@H]3c3cccc(OCCO)c3)cc2)[C@]12C(=O)Nc1ccc(I)cc12`: the composite z-score is -0.208.

For the molecule `COc1ccc(NN2C(C(O)c3ccco3)C=CC3C(=O)N(C4CCCCC4)C(=O)C32)cc1` (centres undefined), the composite z-score stood at 0.353.

`O=C1NC(=O)C2C1C=CC(C(O)c1ccc(Br)cc1)N2Nc1ccccn1` (centres undefined) yielded a composite z-score of 0.327.

Turning to `C[C@]1(C(=O)O)c2ccccc2C(=O)N(Cc2ccccc2)[C@H]1c1ccc(CO)cc1`, the composite z-score is -0.236.

Molecule `COCCOC(=O)N1C(=O)[C@@]2(c3cc(C#CC4(O)CCCCCC4)ccc31)[C@H](C(N)=O)[C@H]1C(=O)O[C@H](c3ccccc3)[C@H](c3ccccc3)N1[C@@H]2c1ccc(O)cc1` displayed a composite z-score of 0.676.

The values are drawn from PubChem BioAssay.
